Data: PubChem BioAssay (NCI)
This is part of a sample that, as a whole, favours compounds with a hit. Of some 79,000 tested, about 15% had one in any assay. A number with no mark means an inactive call. Calls of active or inactive are those of the source. Cut-off read from the data, not from the text of the source: active = growth inhibition above about 70%; inactive = the rest.

assay: NCI Yeast Anticancer Drug Screen. Data for the rad50 strain (AID 155);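 note: 0% = growth of vehicle-only cultures of the same strain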; settings: S. cerevisiae rad50 strain growth inhibition; at 50.0 µM; stronger effect = higher value
Method in brief: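 DNA repair mutant yeast, compound exposure, growth read-out; inhibition is taken relative to vehicle.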

| Structure (SMILES) | growth inhibition |
| --- | --- |
| O=[N+]([O-])c1ccc(-c2ccccc2-c2ccccc2)cc1 | 3.9% |
| OC1OCC(COc2ccc(Cl)cc2)OC1O (configuration not stated) | -17.6% |
| CN1C=CC(=Cc2ccccc2)C=C1 | 3.3% |
| NC(=O)NNC(=O)c1nc[nH]c1[N+](=O)[O-] | -24.2% |
| c1cc2c(cc1CC1CO1)OCO2 (configuration not stated) | -12.2% |
| CC(=O)NCC(C)(C)C | 2.15% |
| CC(=O)NC(C)NC(C)=O | -11.8% |
| CCC(C)(C)c1ccc(OCCCCNC(=O)c2ccc3ccccc3c2O)c(C(C)(C)CC)c1 | -7.65% |
| CCCCCCCCc1cc(CN2CCOCC2)c(O)c(CN2CCOCC2)c1 | 25.1% |
| O=C(CCCC(=O)N/N=C/c1ccc(I)cc1)N/N=C\c1ccc(I)cc1 | 29.9% |
| N#CCCN(C1=NN(C(=O)CC(=O)Nc2cccc(Cl)c2)C(c2ccccc2)C1)c1ccccc1Cl (configuration not stated) | 8.2% |
| Cc1cccc(NC(=O)O/N=C(\Cl)C(C)C)c1 | -13.8% |
| CCCCCN(CCCCC)CC(O)c1cccc2c1cc(Br)c1ccccc12 (configuration not stated) | 30.7% |
| O=C(O)c1cc(Cl)ccc1-c1ccc(Cl)cc1C(=O)Nc1ccc2c(c1)Cc1cc(Cl)cc(Cl)c1-2 | 96.2% (active) |
| Oc1ccc(NCc2ccccc2)cc1 | 32.9% |
| CC(C)C1CCC(C)(C=O)C1 (configuration not stated) | -19.7% |
| CC1=C(C(=O)Nc2ccc([N+](=O)[O-])cc2)C(c2cccc([N+](=O)[O-])c2)C(C(=O)Nc2ccc([N+](=O)[O-])cc2)=C(C)N1 | -9.25% |
| CC(=O)OCC(OC(C)=O)C1(O)CCC2C3CCC4=CC(=O)CCC4(C)C3CCC21C (configuration not stated) | 98.4% (active) |
| CCN(CC)CCN1C(=O)C(=O)N(c2cccc3ccccc23)C1=O | -26.9% |
| COc1ccc(NC(=O)N2CC3CCN2CC3)cc1 | -7.95% |
| O=c1[nH]c2nc[nH]c(=O)c2[nH]1 | 0.25% |
| Oc1ccc(Cl)cc1C=Nc1cnc2ccccc2c1 | -14.6% |

assay: NCI Yeast Anticancer Drug Screen. Data for the mec2-1 strain (AID 157); settings: S. cerevisiae mec2-1 strain, at 50.0 µM, stronger effect = higher value
Method in brief: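 Growth inhibition is read against vehicle-treated controls after compound exposure of the mec2-1 yeast strain, which is defective in DNA damage repair or cell cycle control.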

| Structure (SMILES) | growth inhibition |
| --- | --- |
| NC(=O)c1ccccn1 | -5.45% |
| COc1cc(C=Nc2ccc(C(C)C)cc2)cc(OC)c1OC | 13.3% |
| CC(=O)OCC(=O)COC(C)=O | -6.35% |
| CCCCNc1ccc([N+](=O)[O-])cc1[N+](=O)[O-] | -15.4% |
| Nc1ncc(C(=O)O)c(N)n1 | 4.6% |
| COC1=CC(=O)C=C(OC)C1=O | -12.8% |
| C/C=C/[C@@]1(OC(=O)c2ccccc2)C[C@@H]2CCCC[C@@H]21 | 11.1% |
| CN(C)CCN(C(=Nc1ccccc1)N1CCCC1)c1ccccc1 | -30.8% |
| CCOC(=O)C(C(=O)OCC)=C1c2ccccc2Oc2ccccc21 | 8% |
| C=C(C)COCc1ccc(C(C)(C)CC(C)(C)C)cc1 | -10.3% |
| O=[N+]([O-])c1ccc(N=NC(=S)NNc2ccccc2)cc1 | 0.65% |
| [O-]/[N+](=C\c1ccc(Cl)cc1)c1ccccc1 | -14.1% |
| Cc1ccc(/S(Cc2ccccc2)=N\S(=O)(=O)c2ccc(C)cc2)cc1 (configuration not stated) | -36% |
| Cc1nc(N)c2c(ncn2C2OC(CO)C(O)C2O)n1 (configuration not stated) | 1.85% |
| O=C1c2c(-c3ccccc3)ccc(-c3ccccc3)c2C(=O)c2c(-c3ccccc3)ccc(-c3ccccc3)c21 | -3.4% |
| COc1ccc(N2C(=O)C3c4[nH]c5ccc(OC)cc5c4C4CCC(C(C)(C)C)CC4C3C2=O)cc1 (configuration not stated) | 12.6% |
| COCCC(N)C(=O)O (configuration not stated) | -13.3% |
| Cc1sc2c(c1C)C(=O)c1cccn1-2 | -27.8% |
| O=[N+]([O-])c1ccc(-c2ccccc2-c2ccccc2)cc1 | -2.8% |
| OC1OCC(COc2ccc(Cl)cc2)OC1O (configuration not stated) | -9.05% |

| Structure (SMILES) | growth inhibition |
| --- | --- |
| CN1C=CC(=Cc2ccccc2)C=C1 | 5.85% |
| NC(=O)NNC(=O)c1nc[nH]c1[N+](=O)[O-] | -3.3% |
| c1cc2c(cc1CC1CO1)OCO2 (configuration not stated) | -11.7% |
| CC(=O)NCC(C)(C)C | 10.8% |
| CC(=O)NC(C)NC(C)=O | -9.95% |
| CCC(C)(C)c1ccc(OCCCCNC(=O)c2ccc3ccccc3c2O)c(C(C)(C)CC)c1 | 2.05% |
| CCCCCCCCc1cc(CN2CCOCC2)c(O)c(CN2CCOCC2)c1 | 14.6% |
| O=C(CCCC(=O)N/N=C/c1ccc(I)cc1)N/N=C\c1ccc(I)cc1 | 9% |
| N#CCCN(C1=NN(C(=O)CC(=O)Nc2cccc(Cl)c2)C(c2ccccc2)C1)c1ccccc1Cl (configuration not stated) | -28.8% |
| Cc1cccc(NC(=O)O/N=C(\Cl)C(C)C)c1 | -34.9% |
| CCCCCN(CCCCC)CC(O)c1cccc2c1cc(Br)c1ccccc12 (configuration not stated) | 1.55% |
| O=C(O)c1cc(Cl)ccc1-c1ccc(Cl)cc1C(=O)Nc1ccc2c(c1)Cc1cc(Cl)cc(Cl)c1-2 | 97.5% (active) |
| Oc1ccc(NCc2ccccc2)cc1 | 8.45% |
| CC(C)C1CCC(C)(C=O)C1 (configuration not stated) | -0.5% |
| CC1=C(C(=O)Nc2ccc([N+](=O)[O-])cc2)C(c2cccc([N+](=O)[O-])c2)C(C(=O)Nc2ccc([N+](=O)[O-])cc2)=C(C)N1 | -4.4% |
| CC(=O)OCC(OC(C)=O)C1(O)CCC2C3CCC4=CC(=O)CCC4(C)C3CCC21C (configuration not stated) | 99% (active) |
| CCN(CC)CCN1C(=O)C(=O)N(c2cccc3ccccc23)C1=O | -15.7% |
| COc1ccc(NC(=O)N2CC3CCN2CC3)cc1 | -10.8% |
| O=c1[nH]c2nc[nH]c(=O)c2[nH]1 | -7.6% |
| Oc1ccc(Cl)cc1C=Nc1cnc2ccccc2c1 | 24.9% |
